From the supplement of paper PMC6555819 come the findings set out here.

The assay has as its system PPARg DBDmut IVT, anti-PPARg (DBD mutation: PPARg1 K132A/R137A, NR concentration 270 nM). The assay is described as follows: PBM binding z-score (relative to random genomic background probes); higher = stronger binding; sequences stand for … in GC…GCGATTGACAGCGTAGAATGAAGG
Put shortly: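 Each nuclear receptor dimer, without ligand, was incubated for 1 h on custom Agilent 4×180K protein-binding microarrays. Binding was detected with antibodies against each partner (one per run), and scanned fluorescence was regression-normalized. The binding z-scores are referenced to random human genomic background probes.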
Consider GATACAGGGTCAGCTAGAGGCCTGAGTATGGAAA, for which the PBM binding z-score was -0.805. In turn, CTCGAAAGGTCGTGCTCAGGTGAGCATACCAAAC returned a PBM binding z-score of 0.25. For CGTCCAAGGTCAAAGGTCAGTGAGGAGATGACGG, the PBM binding z-score was -0.522. Next, GATGCTAGGTCAACTGATGGTCAGCTAAAGCTCG: -0.329; AGATTGAGGTTATTAAGATCAGGGAATTGCGGTC: 0.969.

In the case of CGTCCAAGGCCAATGCTAGGTCAGTGAAAGCATT, the PBM binding z-score is -1.46.

Turning to GAAACAGGGTCAAGGCCAGAGTACGCGTATTGAT, the PBM binding z-score worked out at 1.01.

As for CCGCCTAGGTCAGGGCCAGTATAGGAGGAACGTT, the PBM binding z-score is -2.07. In turn, CCGAGTAGGTTAGGGGGCATTCAGGCAACGGTGA came in with a PBM binding z-score of 4.7.

For the sequence ACTCGGAGGACAACGGTCAGAGCTACGCCAGTGA, the PBM binding z-score is -0.749. Next, CGTCAAAGTTCAACTAAGGTAACGTACAGCACGC: 0.528.

In the case of GCGACTGGGGCATCAGCAGGTTACAATAACTTAA, the PBM binding z-score is -0.53. Next, TCTCGGAAGACACGAAAGGTCAGAGCTCGACATC: -0.207. For TCGAGAAGGTTAGTCGGGGCATTCAGCCAACATA the value was -0.49.

With AGAATGAGGTTATACGTAGATCAGGGAGGAAAGT, the PBM binding z-score was 0.799. For ATATGTAGGTTATCGGGCCATTCAGTTTGCGCAT the value was 3.56; for TATACAGGGTAAAAGGCCAGAGTACGAATGTCGA, 1.04. With CCTGCTAGGTAAATGGTCAGCTAAAGCAGCTCGC, the PBM binding z-score is -1.53. Next, TCTAATTGGTCAAAGGTCACACACTCGAAATGCG: 4.82; TCATATAGGTTAATGCTAGGTGAAAGTCCGATCT: 0.726; TAGCCTAGGTCAGATCGGCCCAGTATACGCTATA: -1.36. Next, CAAACTAGGTAACAGAGGTCAAAGTCCGTGCGTA: 1.28.
